Source: PubChem BioAssay (Tox21)
Where “and” joins values, the source holds several entries; their conditions need not be identical. Equal values may be shown once. Inconclusive results are not listed. Entries that show only a call come without a potency. Calls of active or inactive are those of the source. The call rests on the fitted dose curve; in most records, active means well fitted inhibition curve with a large enough effect in the repeat runs; inconclusive means weak or mixed curves; inactive means flat fitted curve, though single readings scatter.

experiment: qHTS assay to identify small molecule HDAC inhibitors (AID 1259364); conditions: HCT-116 HDAC-Glo I/II luminescence, 2 h; series mostly up to 92.4 µM; further: top concentration of the series differs between compounds; nearly all actives have a fitted effect of over 45% in size
From the text: U.S. Tox21 Program National Center for Advancing Translational Sciences [NCATS] NIH Chemical Genomics Center [NCGC] U.S. Environmental Protection Agency [EPA] National Institutes of Environmental Health Sciences [NIEHS] National Toxicology Program [NTP] U.S. Food and Drug Administration [FDA] Tox21 Assay Overview: Histone deacetylases (HDACs) are a group of epigenetic enzymes that regulate gene expression by histone deacetylation. HDACs are capable of introducing epigenetic modifications and such aberrations contribute to the onset and progression of several human diseases, thus making HDACs a popular therapeutic target. For identifying endogenous class I/II HDAC inhibitors a homogenous, luminogenic HDAC I/II cell based assay was used to measure the relative activity of class I and II HDACs from cells. Wild type HCT-116 cells were used to screen Tox21 libraries for identifying class I/II HDAC inhibitors.
Tox21 Assay Protocol Summary: HCT-116 cells were dispensed at 1,500 per well in 5uL of culture medium into white solid bottom 1536-well plates (Greiner Bio-One, Monroe, NC) using a Multidrop Combi (Thermo Scientific, Waltham, MA) dispenser. The assay plates were incubated at 37 C and 5% CO2 for an overnight, and then 23nL of compounds dissolved in DMSO and positive control were transferred using a Pintool station (Wako, San Diego, CA). The assay plates were incubated at 37C and 5% CO2 for 2hr. After compound treatment, 4uL of HDAC-Glo reagent (Promega Corporation, Madison, WI) was added to each well of the assay plates using Flying Reagent Dispenser (FRD, Aurora Discovery, San Diego, CA) and incubated the assay plates at room temperature for 30min. The luminescence signal was quantified using a ViewLux plate reader (Perkin Elmer, Shelton, CT).

Structure (SMILES) | Potency | activity change, negative = inhibition
O=[N+]([O-])c1ccc(/C=C/c2ccc([N+](=O)[O-])cc2S(=O)(=O)O)c(S(=O)(=O)O)c1 | inactive | –
O=c1[nH]c(=O)n([C@H]2C[C@H](O)[C@@H](CO)O2)cc1Br | inactive | –
CC(=O)Nc1cccc(O)c1 | inactive | –
CCCCCCOCCO | inactive | –
CCc1ccc(CCOc2ccc(CC3SC(=O)NC3=O)cc2)nc1 (stereo not given) | inactive | –
CC(O)COCC(C)O (stereo not given) | inactive | –
Cc1ccc(N(C)C)cc1 | inactive | –
O=C(O)c1ccc2c(c1)C(=O)OC2=O | inactive | –
C=C(C)C(=O)OCCOCCOCCOC(=O)C(=C)C | inactive | –
O=C(O)c1ccc(C(=O)O)cc1 | inactive | –
CC(C)(C)[C@@H](O)[C@@H](Cc1ccc(Cl)cc1)n1cncn1 | inactive | –
CC(=O)CC(=O)Nc1ccccc1 | inactive | –
CCOC(=O)NNc1nncc2ccccc12 | inactive | –
OCC(CO)(CBr)CBr | inactive | –
CCCCC(CC)COC(=O)C(C#N)=C(c1ccccc1)c1ccccc1 (stereo not given) | inactive | –
CCCCCCCCCC | inactive | –
CCC(O)OCCCOC (stereo not given) | inactive | –
O=C(O)c1cc(O)c(O)c(O)c1 | inactive | –
OCc1cccnc1 | inactive | –
CC1=C(C)S(=O)(=O)CCS1(=O)=O | inactive | –

Structure (SMILES) | Potency | activity change, negative = inhibition
O=C(CC(C(=O)OC1CCCCC1)S(=O)(=O)O)OC1CCCCC1 (stereo not given) | inactive | –
CCCC(C)=O | inactive | –
CCN(CC)CCCC(C)Nc1ccnc2cc(Cl)ccc12 (stereo not given) | – | 5.21% [at 8.39 µM] (inactive) and -11.7% [at 19 µM] (inactive)
C=C(C)C(=O)O[C@H]1C[C@@H]2CC[C@@]1(C)C2(C)C | inactive | –
Cc1occc(=O)c1O | inactive | –
CCc1cccc(C)c1N | inactive | –
CCCCC(CC)CO (stereo not given) | inactive | –
O=S(=O)(O)c1ccc2ccccc2c1 | inactive | –
C=CCOC(=O)c1ccccc1C(=O)OCC=C | inactive | –
Cc1cnc(C(=O)NCCc2ccc(S(=O)(=O)NC(=O)NC3CCCCC3)cc2)cn1 | inactive | –
O=C(O)c1cc(C(=O)O)cc(S(=O)(=O)O)c1 | inactive | –
CCCCOC(=O)COc1ccc(Cl)cc1Cl | inactive | –
CC(=O)CC(=O)Nc1ccccc1C | inactive | –
COS(C)(=O)=O | inactive | –
CN(C)CCC(c1ccccc1)c1ccccn1 (stereo not given) | inactive | –
OCCOCCN1CCN(C2=Nc3ccccc3Sc3ccccc32)CC1 | inactive | –
CC1=CCC2CC1C2(C)C (stereo not given) | inactive | –
CCCCCOC(C)=O | inactive | –
O=C1CCC(N2C(=O)c3ccccc3C2=O)C(=O)N1 (stereo not given) | inactive | –
CCCCCCCCCCCCCCO | inactive | –
